Assay results published in PubChem BioAssay (EPA / NIEHS).
Inconclusive results are not listed. Activity calls are given as the source filed them. The calls were made as follows, unless noted: active = hit-call score of the fitted dose curve at least 0.9, where 1 is the maximum; inconclusive = response in the unintended direction; inactive = score below 0.9.

Assays:
[1] = target: CCAAT/enhancer-binding protein beta (Homo sapiens) (UniProt P17676); assay: ATG_C_EBP_CIS: Attagene CIS-FACTORIAL HepG2 Assay for human CCAAT/Enhancer Binding Protein (C/EBP) beta (AID 2282927; active = hit-call score of the fitted dose curve at least 0.9, where 1 is the maximum; inactive = score below 0.9); conditions: HepG2 Attagene cis-factorial transcription factor reporter; actives raise or lower the signal
Procedure, shortened: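 Following a 24 h incubation with test chemical, transfected HepG2 cells yielded RNA whose reporter transcripts were quantified by RT-PCR and fluorescent capillary electrophoresis, with DMSO serving as baseline for bidirectional fitting.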

[2] = ATG_CMV_CIS: Attagene CIS-FACTORIAL HepG2 Assay for human CMV (Internal Marker) (AID 2282928; active = hit-call score of the fitted dose curve at least 0.9, where 1 is the maximum; inactive = score below 0.9;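 also: endpoint acts as a background internal control marker rather than a target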); conditions: HepG2 CMV promoter reporter, transcription factor profiling; actives raise or lower the signal
Procedure, shortened: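 Bidirectional fits against DMSO are applied to reporter mRNA, read by RT-PCR with capillary electrophoresis, from HepG2 cells exposed 24 h. The endpoint serves as an internal CMV background marker within the cis-factorial reporter panel.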

[3] = ATG_DR4_LXR_CIS: Attagene CIS-FACTORIAL HepG2 Assay for human Liver X Receptor (LXR), DR4 submotif (AID 2282929; active = hit-call score of the fitted dose curve at least 0.9, where 1 is the maximum; inactive = score below 0.9); conditions: HepG2 Attagene DR4 cis-reporter, mRNA transcription; actives raise or lower the signal
Procedure, shortened: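 Transiently transfected HepG2 liver cells; cis-regulated reporters; 24 h dosing. RT-PCR plus CE read-out of reporter mRNA. DMSO baseline, bidirectional curve fitting.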

[4] = ATG_AP_1_CIS: Attagene CIS-FACTORIAL HepG2 Assay for human Activator Protein 1 (AP-1) (AID 2282931; active = hit-call score of the fitted dose curve at least 0.9, where 1 is the maximum; inactive = score below 0.9); conditions: HepG2 Attagene cis-factorial AP-1 reporter mRNA; actives raise or lower the signal
Procedure, shortened: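 We transfected HepG2 cells transiently with a set of cis-regulated reporter transcription units, dosed them for 24 h, and quantified reporter mRNA via RT-PCR and capillary electrophoresis, scoring gain or loss of signal relative to DMSO.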

[5] = ATG_BRE_CIS: Attagene CIS-FACTORIAL HepG2 Assay for human Bone Morphogenetic Protein (BMP) Response Element (BRE) (AID 2282933; active = hit-call score of the fitted dose curve at least 0.9, where 1 is the maximum; inactive = score below 0.9); conditions: HepG2 BMP response element reporter, Attagene transcription factor profiling; actives raise or lower the signal
Procedure, shortened: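 A HepG2 multiplex reporter system measured inducible reporter mRNA 24 h post-dosing. Detection: RT-PCR, 6-FAM primer extension, HpaI digestion, capillary electrophoresis. Activity fitted bidirectionally relative to DMSO.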

[6] = ATG_E_Box_CIS: Attagene CIS-FACTORIAL HepG2 Assay for human Enhancer Box (E-box) (AID 2282936; active = hit-call score of the fitted dose curve at least 0.9, where 1 is the maximum; inactive = score below 0.9); conditions: HepG2 E-box cis-reporter transcription, actives raise or lower the signal
Procedure, shortened: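 Endogenous transcription factor activity was sensed in human HepG2 liver cells through transfected cis-promoter reporter units. After 24 h of dosing, total RNA was reverse-transcribed and reporter cDNA resolved by capillary electrophoresis.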

[7] = ATG_EGR_CIS: Attagene CIS-FACTORIAL HepG2 Assay for human Early Growth Response 1 (EGR1) (AID 2282938; active = hit-call score of the fitted dose curve at least 0.9, where 1 is the maximum; inactive = score below 0.9); conditions: HepG2 Attagene CIS-FACTORIAL EGR reporter mRNA; actives raise or lower the signal
Procedure, shortened: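 Multiplexed cis-reporter system in human hepatoma HepG2 cells, transiently transfected. Cells are dosed for 24 h; reporter transcripts are amplified, fluorescently tagged and sized by capillary electrophoresis, with DMSO as negative control.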

[8] = ATG_M_19_CIS: Attagene CIS-FACTORIAL HepG2 Assay for M19 Transcription Factor (Internal Marker) (AID 2282939; active = hit-call score of the fitted dose curve at least 0.9, where 1 is the maximum; inactive = score below 0.9); conditions: HepG2 Attagene CIS-FACTORIAL M19 internal marker reporter; actives raise or lower the signal
Procedure, shortened: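 Chemical-treated HepG2 (24 h) with MRTU constructs; reporter transcripts detected by fluorescent RT-PCR fragment analysis on capillary electrophoresis. Internal background marker, DMSO as baseline.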

[9] = ATG_Ets_CIS: Attagene CIS-FACTORIAL HepG2 Assay for human Erythroblast Transformation Specific (ETS) (AID 2282941; active = hit-call score of the fitted dose curve at least 0.9, where 1 is the maximum; inactive = score below 0.9); conditions: HepG2 ETS cis-reporter transcription, actives raise or lower the signal
Procedure, shortened: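 Endogenous transcription factor activity read as reporter mRNA via RT-PCR and capillary electrophoresis, with gain or loss fitted bidirectionally against DMSO. Human HepG2 liver cells, transiently transfected CIS reporter constructs, 24 h exposure.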

[10] = ATG_FoxO_CIS: Attagene CIS-FACTORIAL HepG2 Assay for human Forkhead box O (FoxO) (AID 2282943; active = hit-call score of the fitted dose curve at least 0.9, where 1 is the maximum; inactive = score below 0.9); conditions: HepG2 Attagene cis-reporter, FoxO element, mRNA; actives raise or lower the signal
Procedure, shortened: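 Values reflect reporter mRNA induction or loss in HepG2 cells 24 h post-dosing, fitted bidirectionally with DMSO as negative control and baseline. Detection used RT-PCR and fluorescence capillary electrophoresis.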

[11] = ATG_GATA_CIS: Attagene CIS-FACTORIAL HepG2 Assay for human GATA Binding Protein (AID 2282944; active = hit-call score of the fitted dose curve at least 0.9, where 1 is the maximum; inactive = score below 0.9); conditions: HepG2 GATA cis-element reporter, Attagene multiplex mRNA; actives raise or lower the signal
Procedure, shortened: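 Transfected cis-reporter HepG2 cells were treated with chemicals for 24 hours. Total RNA was then converted to cDNA, amplified with reporter-specific primers and analysed by fluorescent capillary electrophoresis, using DMSO-treated wells as baseline.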

[12] = ATG_ISRE_CIS: Attagene CIS-FACTORIAL HepG2 Assay for human Interferon Regulatory Factor 1 (IRF1) binding to an Interferon-Stimulated Response Element (ISRE) (AID 2282948; active = hit-call score of the fitted dose curve at least 0.9, where 1 is the maximum; inactive = score below 0.9); conditions: HepG2 ISRE cis-reporter (Attagene), mRNA transcription readout; actives raise or lower the signal
Procedure, shortened: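 Endogenous transcription factor activity read as reporter transcript abundance via RT-PCR and capillary electrophoresis. HepG2 cells transiently transfected, 24 h chemical exposure. Gain or loss fitted against DMSO baseline.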

[13] = ATG_M_06_CIS: Attagene CIS-FACTORIAL HepG2 Assay for M06 Transcription Factor (Internal Marker) (AID 2282950; active = hit-call score of the fitted dose curve at least 0.9, where 1 is the maximum; inactive = score below 0.9); conditions: HepG2 Attagene CIS-FACTORIAL M06 internal marker reporter; actives raise or lower the signal
Procedure, shortened: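 Cells (HepG2, transiently carrying cis-driven reporter units) receive chemical for 24 h before RNA isolation. Reporter cDNA is PCR-amplified, FAM-labelled by primer extension, HpaI-digested and sized on a capillary analyser.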

[14] = target: Hepatocyte nuclear factor 6 (Homo sapiens) (UniProt Q9UBC0); assay: ATG_HNF6_CIS: Attagene CIS-FACTORIAL HepG2 Assay for human Hepatocyte Nuclear Factor 6 (HNF6) (AID 2282952; active = hit-call score of the fitted dose curve at least 0.9, where 1 is the maximum; inactive = score below 0.9); conditions: HepG2 Attagene cis-factorial HNF6 reporter transcription; actives raise or lower the signal
Procedure, shortened: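 Endogenous transcription factor activity in human HepG2 liver cells was captured through cis-regulated reporter constructs. After 24 h treatment, reporter mRNA was measured by RT-PCR with capillary electrophoresis, and activity was fitted in both directions relative to DMSO.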

[15] = ATG_MRE_CIS: Attagene CIS-FACTORIAL HepG2 Assay for human Metal Responsive Element (MRE) (AID 2282954; active = hit-call score of the fitted dose curve at least 0.9, where 1 is the maximum; inactive = score below 0.9); conditions: HepG2 MRE cis-reporter transcription, Attagene multiplex; actives raise or lower the signal
Procedure, shortened: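 Cells were transfected with cis-promoter reporter transcription units, then dosed for 24 h. RNA was reverse-transcribed, amplified, fluorescently labelled and resolved by capillary electrophoresis, and activity was fitted in both directions relative to DMSO.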

[16] = target: Paired box protein Pax-6 (Homo sapiens) (UniProt P26367); assay: ATG_Pax6_CIS: Attagene CIS-FACTORIAL HepG2 Assay for human Paired Box 6 (PAX6) (AID 2282956; active = hit-call score of the fitted dose curve at least 0.9, where 1 is the maximum; inactive = score below 0.9); conditions: HepG2 CIS-FACTORIAL PAX6 reporter transcription, RNA readout; actives raise or lower the signal
Procedure, shortened: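 Read-out is reporter transcript level, measured by RT-PCR with fluorescent primer extension and capillary electrophoresis after 24 h dosing of transfected HepG2 cells. Activity in either direction fitted relative to DMSO control.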

[17] = ATG_Sox_CIS: Attagene CIS-FACTORIAL HepG2 Assay for human SRY-box transcription factor (SOX) (AID 2282960; active = hit-call score of the fitted dose curve at least 0.9, where 1 is the maximum; inactive = score below 0.9); conditions: HepG2 Attagene cis-factorial SOX reporter, mRNA; actives raise or lower the signal
Procedure, shortened: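 Fluorescence-labelled cDNA fragments from reporter transcripts, sized by CE, give the signal. Cells: HepG2, transiently transfected with cis-regulated reporter units. Exposure 24 h; DMSO negative control; bidirectional curve fitting.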

[18] = target: Transcription factor Sp1 (Homo sapiens) (UniProt P08047); assay: ATG_Sp1_CIS: Attagene CIS-FACTORIAL HepG2 Assay for human Specificity Protein 1 (Sp1) (AID 2282961; active = hit-call score of the fitted dose curve at least 0.9, where 1 is the maximum; inactive = score below 0.9); conditions: HepG2 Sp1 cis-reporter transcription, actives raise or lower the signal
Procedure, shortened: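 Chemicals are dosed onto HepG2 cells transfected with multiple cis-promoter reporter constructs, and after 24 h reporter RNA is reverse-transcribed, PCR-amplified and resolved by capillary electrophoresis for fluorescence quantitation; activity is scored up or down against DMSO.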

[19] = target: Signal transducer and activator of transcription 3 (Homo sapiens) (UniProt P40763); assay: ATG_STAT3_CIS: Attagene CIS-FACTORIAL HepG2 Assay for human Signal Transducer and Activator of Transcription 3 (STAT3) (AID 2282963; active = hit-call score of the fitted dose curve at least 0.9, where 1 is the maximum; inactive = score below 0.9); conditions: HepG2, Attagene cis-factorial STAT3 reporter transcription; actives raise or lower the signal
Procedure, shortened: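 HepG2, MRTU-transfected, 24 h dosing. RNA → RT → PCR → FAM label → HpaI → CE. Bidirectional fit vs DMSO.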

[20] = target: Androgen receptor (Homo sapiens) (UniProt P10275); assay: ATG_AR_TRANS: Attagene TRANS-FACTORIAL HepG2 Assay for human Androgen Receptor (AR) (AID 2282973); conditions: HepG2 Attagene TRANS-FACTORIAL AR reporter transcription
Procedure, shortened: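 Transfected HepG2, 24 h treatment, chimeric NR-Gal4 driving GAL4-UAS reporters. mRNA induction by RT-PCR/capillary electrophoresis fluorescence; DMSO as negative control and baseline.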

Androgen receptor (Homo sapiens), sequence (P10275 whole entry, looked up, the tested form may be a part): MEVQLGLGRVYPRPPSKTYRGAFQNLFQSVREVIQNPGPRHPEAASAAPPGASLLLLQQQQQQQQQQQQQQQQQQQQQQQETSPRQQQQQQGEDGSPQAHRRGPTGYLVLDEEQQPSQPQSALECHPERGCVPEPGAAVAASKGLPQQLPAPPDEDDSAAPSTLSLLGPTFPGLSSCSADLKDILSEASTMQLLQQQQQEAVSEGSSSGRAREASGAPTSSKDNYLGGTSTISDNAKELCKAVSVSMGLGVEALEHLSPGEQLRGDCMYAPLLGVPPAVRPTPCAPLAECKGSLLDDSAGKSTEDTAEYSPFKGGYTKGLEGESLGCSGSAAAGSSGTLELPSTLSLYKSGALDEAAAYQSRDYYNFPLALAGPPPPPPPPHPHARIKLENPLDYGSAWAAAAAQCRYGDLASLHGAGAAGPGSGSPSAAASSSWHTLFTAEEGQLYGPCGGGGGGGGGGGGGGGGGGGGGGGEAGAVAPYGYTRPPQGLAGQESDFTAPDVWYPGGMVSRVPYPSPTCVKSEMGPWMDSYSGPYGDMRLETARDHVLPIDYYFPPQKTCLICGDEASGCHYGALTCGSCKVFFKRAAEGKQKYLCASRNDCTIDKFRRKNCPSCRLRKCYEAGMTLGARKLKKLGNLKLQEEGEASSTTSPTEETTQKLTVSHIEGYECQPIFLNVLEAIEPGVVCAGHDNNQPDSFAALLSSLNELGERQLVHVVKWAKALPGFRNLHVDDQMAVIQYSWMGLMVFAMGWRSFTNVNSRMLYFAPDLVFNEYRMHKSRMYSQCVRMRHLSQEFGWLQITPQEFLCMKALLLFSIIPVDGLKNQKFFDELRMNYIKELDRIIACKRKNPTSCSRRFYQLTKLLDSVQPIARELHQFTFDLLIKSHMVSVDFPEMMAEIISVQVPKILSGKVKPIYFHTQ
Hepatocyte nuclear factor 6 (Homo sapiens), sequence (Q9UBC0 whole entry, looked up): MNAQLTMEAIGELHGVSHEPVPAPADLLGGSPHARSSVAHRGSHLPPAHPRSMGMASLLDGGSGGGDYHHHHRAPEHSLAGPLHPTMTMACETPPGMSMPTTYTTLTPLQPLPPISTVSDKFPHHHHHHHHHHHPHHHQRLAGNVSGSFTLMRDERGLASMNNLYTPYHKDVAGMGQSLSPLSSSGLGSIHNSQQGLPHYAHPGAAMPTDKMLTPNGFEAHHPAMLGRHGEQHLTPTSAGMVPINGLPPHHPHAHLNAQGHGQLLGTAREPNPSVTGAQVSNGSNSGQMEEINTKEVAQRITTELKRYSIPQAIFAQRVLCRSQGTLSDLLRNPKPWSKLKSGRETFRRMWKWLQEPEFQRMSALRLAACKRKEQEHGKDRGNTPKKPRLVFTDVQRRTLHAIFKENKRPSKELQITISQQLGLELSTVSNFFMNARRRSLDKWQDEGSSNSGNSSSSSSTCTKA
Paired box protein Pax-6 (Homo sapiens), sequence (P26367 whole entry, looked up): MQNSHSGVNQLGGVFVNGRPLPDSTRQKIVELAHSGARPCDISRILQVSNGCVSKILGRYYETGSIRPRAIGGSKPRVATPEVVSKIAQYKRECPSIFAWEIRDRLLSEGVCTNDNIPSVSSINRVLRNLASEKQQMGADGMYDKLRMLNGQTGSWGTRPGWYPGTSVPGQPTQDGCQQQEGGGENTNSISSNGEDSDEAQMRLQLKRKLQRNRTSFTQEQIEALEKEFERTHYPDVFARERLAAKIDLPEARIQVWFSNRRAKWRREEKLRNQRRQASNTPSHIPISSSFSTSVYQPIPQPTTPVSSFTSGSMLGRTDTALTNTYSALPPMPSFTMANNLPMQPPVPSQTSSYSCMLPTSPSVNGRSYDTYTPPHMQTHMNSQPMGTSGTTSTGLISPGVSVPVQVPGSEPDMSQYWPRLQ
CCAAT/enhancer-binding protein beta (Homo sapiens), sequence (P17676 whole entry, looked up): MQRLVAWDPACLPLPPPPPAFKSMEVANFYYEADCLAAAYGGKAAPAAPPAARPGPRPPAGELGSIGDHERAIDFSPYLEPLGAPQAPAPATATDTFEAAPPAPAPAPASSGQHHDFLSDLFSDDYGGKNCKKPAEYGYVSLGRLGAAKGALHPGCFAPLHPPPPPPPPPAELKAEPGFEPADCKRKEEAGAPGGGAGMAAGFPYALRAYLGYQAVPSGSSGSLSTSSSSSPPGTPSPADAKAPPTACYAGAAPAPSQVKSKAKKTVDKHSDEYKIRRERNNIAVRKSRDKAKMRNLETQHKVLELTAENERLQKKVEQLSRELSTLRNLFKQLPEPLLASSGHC
Transcription factor Sp1 (Homo sapiens), sequence (P08047 whole entry, looked up): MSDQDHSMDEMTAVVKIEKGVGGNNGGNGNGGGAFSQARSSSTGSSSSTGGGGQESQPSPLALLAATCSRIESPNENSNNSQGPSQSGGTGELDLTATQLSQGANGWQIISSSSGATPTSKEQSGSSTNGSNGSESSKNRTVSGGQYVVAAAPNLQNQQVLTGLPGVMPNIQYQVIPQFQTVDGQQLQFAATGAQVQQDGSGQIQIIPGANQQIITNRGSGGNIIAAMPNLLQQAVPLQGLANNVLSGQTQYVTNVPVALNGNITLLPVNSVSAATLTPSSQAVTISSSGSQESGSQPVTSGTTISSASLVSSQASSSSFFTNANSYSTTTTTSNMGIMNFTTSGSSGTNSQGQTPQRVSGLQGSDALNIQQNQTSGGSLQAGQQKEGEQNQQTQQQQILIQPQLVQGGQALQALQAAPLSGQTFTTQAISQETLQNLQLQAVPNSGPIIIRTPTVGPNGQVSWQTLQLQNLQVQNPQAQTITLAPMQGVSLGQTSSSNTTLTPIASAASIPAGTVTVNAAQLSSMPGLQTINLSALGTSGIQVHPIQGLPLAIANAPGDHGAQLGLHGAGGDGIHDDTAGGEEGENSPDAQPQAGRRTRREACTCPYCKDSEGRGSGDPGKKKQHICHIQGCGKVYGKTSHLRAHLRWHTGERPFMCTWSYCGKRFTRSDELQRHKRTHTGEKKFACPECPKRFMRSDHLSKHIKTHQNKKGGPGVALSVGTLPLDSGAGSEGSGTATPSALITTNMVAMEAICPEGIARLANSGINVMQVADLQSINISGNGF
Signal transducer and activator of transcription 3 (Homo sapiens), sequence (P40763 whole entry, looked up): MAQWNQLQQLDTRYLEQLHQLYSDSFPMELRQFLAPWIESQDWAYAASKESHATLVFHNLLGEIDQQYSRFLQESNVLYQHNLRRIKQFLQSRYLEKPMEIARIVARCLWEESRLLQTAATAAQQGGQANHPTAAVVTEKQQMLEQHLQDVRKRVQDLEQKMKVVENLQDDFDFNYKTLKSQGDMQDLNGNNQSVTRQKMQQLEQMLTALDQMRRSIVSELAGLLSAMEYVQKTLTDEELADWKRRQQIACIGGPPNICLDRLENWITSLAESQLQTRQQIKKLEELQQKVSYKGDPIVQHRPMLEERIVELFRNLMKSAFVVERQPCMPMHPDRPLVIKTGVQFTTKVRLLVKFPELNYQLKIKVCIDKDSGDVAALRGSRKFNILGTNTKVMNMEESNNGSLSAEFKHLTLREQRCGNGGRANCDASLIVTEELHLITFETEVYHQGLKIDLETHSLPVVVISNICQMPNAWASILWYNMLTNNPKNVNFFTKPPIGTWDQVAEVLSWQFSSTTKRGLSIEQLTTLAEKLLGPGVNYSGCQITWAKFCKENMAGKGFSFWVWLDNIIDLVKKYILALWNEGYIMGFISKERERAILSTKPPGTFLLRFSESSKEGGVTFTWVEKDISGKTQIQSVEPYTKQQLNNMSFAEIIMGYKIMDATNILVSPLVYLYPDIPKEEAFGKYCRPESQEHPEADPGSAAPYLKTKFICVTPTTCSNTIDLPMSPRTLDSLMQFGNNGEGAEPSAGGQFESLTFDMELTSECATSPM

For `c1ccc(Nc2ccc3ccccc3c2)cc1`, the outcome [1] was “inactive”, the outcome [2] was “inactive” and the AC50 [3] was 20.6 µM (active). For the same molecule, the AC50 [4] was 115 µM (active), the outcome [5] was “inactive” and the outcome [6] was “inactive”. For the same molecule, the outcome [7] was “inactive”, the outcome [8] was “inactive” and the outcome [9] was “inactive”. The outcome [10] was “inactive”, the outcome [11] was “inactive” and the outcome [12] was “inactive”. For the same molecule, the outcome [13] was “inactive”, the outcome [14] was “inactive” and the outcome [15] was “inactive”. For the same molecule, the outcome [16] was “inactive”, the outcome [17] was “inactive” and the outcome [18] was “inactive”. For the same molecule, the outcome [19] was “inactive”.

For `O=C(c1ccccc1)c1ccc(Cl)cc1`, the outcome [20] was “inactive”.

For `BrCc1cccc(Oc2ccccc2)c1`, the outcome [20] was “inactive”.

For `NNC(=O)OCc1ccccc1`, the outcome [20] was “inactive”.

For `CC(C)[C@@H]1CC[C@@H](C)C[C@H]1O`, the outcome [20] was “inactive”.

In the case of `CCCCC1CCC(O)CC1` (stereo not drawn), the outcome [20] is reported as “inactive”.

For `O=c1cc(-c2ccccc2)oc2ccccc12`, the outcome [20] was “inactive”.

In the case of `CCCOC(=O)c1ccc(C(=O)OCCC)nc1`, the outcome [20] is reported as “inactive”.

For `CCO[Si](C)(C)OCC`, the outcome [20] was “inactive”.

With `CC(CC=O)CCCC(C)(C)O` (stereo not drawn) the outcome [20] was “inactive”.

For `CC1CCC(CO)CC1` (stereo not drawn), the outcome [20] was “inactive”.

For `CCCCCCS`, the outcome [20] was “inactive”.

With `C=CC(=O)OCCOC(=O)C=C` the outcome [20] was “inactive”.

In the case of `C[Si](O[Si](C)(C)C)O[Si](C)(C)C`, the outcome [20] is reported as “inactive”.

For `COC(=O)c1ccc([N+](=O)[O-])cc1`, the outcome [20] was “inactive”.

In the case of `O=C(Cl)c1ccc(Cl)cc1Cl`, the outcome [20] is reported as “inactive”.

With `FC(F)=C(F)C(F)(F)C(F)(F)C(F)(F)C(F)F` the outcome [20] was “inactive”.

With `O=S(=O)(c1ccc(OCc2ccccc2)cc1)c1ccccc1O` the outcome [20] was “inactive”.

In the case of `CC(C)(C)NC(N)=O`, the outcome [20] is reported as “inactive”.

With `CC(=O)OC1CCCCC1` the outcome [20] was “inactive”.

In the case of `CCC(C)NC(N)=O` (stereo not drawn), the outcome [20] is reported as “inactive”.

For `c1ccc2c(c1)CCC2`, the outcome [20] was “inactive”.

In the case of `Cc1cc(=O)[nH]c(C(C)C)n1`, the outcome [20] is reported as “inactive”.

With `COc1ccc(CCO)cc1` the outcome [20] was “inactive”.

With `COC(F)(F)C(F)(C(F)(F)F)C(F)(F)F` the outcome [20] was “inactive”.

With `O=Nc1ccc(Nc2ccccc2)cc1` the outcome [20] was “inactive”.

For `FC(OC(F)(F)C(F)(F)C(F)(F)F)C(F)(F)F` (stereo not drawn), the outcome [20] was “inactive”.

With `CCc1c(Br)c(Br)c(Br)c(Br)c1Br` the outcome [20] was “inactive”.

With `C=CC(F)(F)C(F)(F)C(F)(F)C(F)(F)F` the outcome [20] was “inactive”.

With `CC=C(C)C=CC=C(C)C` the outcome [20] was “inactive”.

With `CCCCCCCCCCOC(=O)c1ccccc1C(=O)OCCCCCCCC` the outcome [20] was “inactive”.

In the case of `O=[N+]([O-])c1ccccc1C(F)(F)F`, the outcome [20] is reported as “inactive”.

For `CCCCNc1ccc(NCCCC)c2c1C(=O)c1ccccc1C2=O`, the outcome [20] was “inactive”.

For `c1ccc(-c2ccccc2-c2ccccc2)cc1`, the outcome [20] was “inactive”.

In the case of `Cc1ccc(N(C)C)cc1`, the outcome [20] is reported as “inactive”.

For `c1cc[nH]c1`, the outcome [20] was “inactive”.

In the case of `CC1=CC(=O)c2ccccc2C1=O`, the outcome [20] is reported as “inactive”.

With `Cc1cccc(C(=O)O)c1` the outcome [20] was “inactive”.

In the case of `O=C1OCc2ccccc21`, the outcome [20] is reported as “inactive”.

In the case of `C=C(C)[C@@H]1CC=C(C)C(=O)C1`, the outcome [20] is reported as “inactive”.
